The results in this text go back to publication PMC11006913.

HOXA2 (Homo sapiens, UniProt O43364 129-215), sequence (O43364 129-215): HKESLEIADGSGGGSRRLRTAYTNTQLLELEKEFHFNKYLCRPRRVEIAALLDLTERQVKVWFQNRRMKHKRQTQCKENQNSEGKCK
ALX3 (Homo sapiens, UniProt O95076 139-225, N203S), sequence (O95076 139-225 N203S): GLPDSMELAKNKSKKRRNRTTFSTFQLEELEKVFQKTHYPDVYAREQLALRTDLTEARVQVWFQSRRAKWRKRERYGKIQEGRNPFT
VAX1 (Homo sapiens, UniProt Q5SQQ9 86-172, T142I), sequence (Q5SQQ9 86-172 T142I): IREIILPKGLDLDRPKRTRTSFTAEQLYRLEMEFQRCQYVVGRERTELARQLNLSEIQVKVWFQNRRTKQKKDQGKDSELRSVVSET
ALX3 (Homo sapiens, UniProt O95076 139-225, L168Q), sequence (O95076 139-225 L168Q): as the sequence (O95076 139-225 N203S) above, with L30Q, S65N counted along it
HOXB6, sequence (P17509 132-218): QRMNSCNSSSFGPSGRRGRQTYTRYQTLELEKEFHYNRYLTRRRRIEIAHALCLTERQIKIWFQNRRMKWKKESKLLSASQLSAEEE
VAX1 (Homo sapiens, UniProt Q5SQQ9 86-172, K157R), sequence (Q5SQQ9 86-172 K157R): as the sequence (Q5SQQ9 86-172 T142I) above, with I57T, K72R counted along it

The first experiment has as its target ALX3 (Homo sapiens, UniProt O95076 139-225, L168Q). Description: PBM; 200 nM protein, PBS. As to conditions: dsDNA, one strand shown.
Take CGAGGGCG: the binding signal was 7.78 upbm affinity estimate (log intensity, higher = more binding, comparable within an allelic series).
Turning to ACCCCCCG, the binding signal was 7.65 upbm affinity estimate (log intensity, higher = more binding, comparable within an allelic series).
On the same count and under the same terms, the figure for GGCCCGGA is 7.72 upbm affinity estimate (log intensity, higher = more binding, comparable within an allelic series); for CCCCCCGA it is 7.67 upbm affinity estimate (log intensity, higher = more binding, comparable within an allelic series); for ATCCCCCC it is 7.61 upbm affinity estimate (log intensity, higher = more binding, comparable within an allelic series).
Still for that read-out and setting: the figure for CCCAGACC is 7.78 upbm affinity estimate (log intensity, higher = more binding, comparable within an allelic series).
Still for that read-out and setting: the figure for CCCCCGGC is 7.56 upbm affinity estimate (log intensity, higher = more binding, comparable within an allelic series); for CCGGCTCC it is 7.65 upbm affinity estimate (log intensity, higher = more binding, comparable within an allelic series).

For the next experiment, the target named is HOXD13 (Homo sapiens, UniProt P35453 263-343, T313A). Description: PBM; 200 nM protein, PBS. The conditions noted are these: dsDNA, one strand shown.
HOXD13, sequence (P35453 263-343 T313A): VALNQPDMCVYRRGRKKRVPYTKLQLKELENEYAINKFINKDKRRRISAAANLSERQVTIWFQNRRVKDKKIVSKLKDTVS
With AGGCTGGG, the binding signal is 9.67 upbm affinity estimate (log intensity, higher = more binding, comparable within an allelic series).
On the same count and under the same terms, the figure for AGAAGGGG is 9.57 upbm affinity estimate (log intensity, higher = more binding, comparable within an allelic series); for CCCCAAGG it is 9.53 upbm affinity estimate (log intensity, higher = more binding, comparable within an allelic series).
Turning to CAATAAAG, the binding signal was 11.7 upbm affinity estimate (log intensity, higher = more binding, comparable within an allelic series).

The target in another experiment is T1, NKX2-6 (Homo sapiens, UniProt A6NCS4 118-204, F151L).
T1 sequence: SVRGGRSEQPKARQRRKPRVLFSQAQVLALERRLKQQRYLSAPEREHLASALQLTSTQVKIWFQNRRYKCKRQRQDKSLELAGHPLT
Put plainly: PBM; 200 nM protein, PBS. The conditions noted are these: dsDNA, one strand shown.
For the sequence ACCCCCCG, the binding signal is 9.07 upbm affinity estimate (log intensity, higher = more binding, comparable within an allelic series).
With CCCGTGTC, the binding signal was 9.22 upbm affinity estimate (log intensity, higher = more binding, comparable within an allelic series).
Regarding CCCGGTCG, the binding signal was 9.02 upbm affinity estimate (log intensity, higher = more binding, comparable within an allelic series).

The target in another experiment is ALX3 (Homo sapiens, UniProt O95076 139-225, L168V). Put plainly: PBM; 200 nM protein, PBS. The conditions noted are these: dsDNA, one strand shown.
ALX3 (Homo sapiens, UniProt O95076 139-225, L168V), sequence (O95076 139-225 L168V): as the sequence (O95076 139-225 N203S) above, with L30V, S65N counted along it
On to CGAGGGCG, for which the binding signal is 7.76 upbm affinity estimate (log intensity, higher = more binding, comparable within an allelic series).
Same read-out and setting: the figure for ACCCCCCG is 7.57 upbm affinity estimate (log intensity, higher = more binding, comparable within an allelic series); for GGCCCGGA it is 7.71 upbm affinity estimate (log intensity, higher = more binding, comparable within an allelic series); for CCCCCCGA it is 7.65 upbm affinity estimate (log intensity, higher = more binding, comparable within an allelic series).
With ATCCCCCC, the binding signal is 7.58 upbm affinity estimate (log intensity, higher = more binding, comparable within an allelic series).
The same measure, in the same setting: for CCCAGACC the value was 7.7 upbm affinity estimate (log intensity, higher = more binding, comparable within an allelic series).
In the case of CCCCCGGC, the binding signal was 7.46 upbm affinity estimate (log intensity, higher = more binding, comparable within an allelic series).
Still for that read-out and setting: the figure for CCGGCTCC is 7.64 upbm affinity estimate (log intensity, higher = more binding, comparable within an allelic series).

The target in the next experiment is MSX2 (Homo sapiens, UniProt P35548 130-214, F161Y). Put plainly: PBM; 200 nM protein, PBS. As to conditions: dsDNA, one strand shown.
MSX2, sequence (P35548 130-214 F161Y): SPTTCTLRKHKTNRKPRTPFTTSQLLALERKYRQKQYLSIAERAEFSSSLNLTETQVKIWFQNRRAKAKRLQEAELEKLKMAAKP
For the sequence GCTGCTCC, the binding signal was 9.41 upbm affinity estimate (log intensity, higher = more binding, comparable within an allelic series).
Regarding AGGGCGGG, the binding signal is 9.62 upbm affinity estimate (log intensity, higher = more binding, comparable within an allelic series).
Same read-out and setting: the figure for GGCCCGGA is 9.46 upbm affinity estimate (log intensity, higher = more binding, comparable within an allelic series); for CCCGGTCG it is 9.41 upbm affinity estimate (log intensity, higher = more binding, comparable within an allelic series).

The next experiment addresses VAX1 (Homo sapiens, UniProt Q5SQQ9 86-172, T142I). Put plainly: PBM; 200 nM protein, PBS. As to conditions: dsDNA, one strand shown.
In the case of ATAATGAG, the binding signal was 12.6 upbm affinity estimate (log intensity, higher = more binding, comparable within an allelic series).
On the same count and under the same terms, the figure for TAATGAGA is 12.7 upbm affinity estimate (log intensity, higher = more binding, comparable within an allelic series); for GACTCACC it is 7.2 upbm affinity estimate (log intensity, higher = more binding, comparable within an allelic series).

In a further experiment the target is HOXA2 (Homo sapiens, UniProt O43364 129-215, Y150S). Description: PBM; 200 nM protein, PBS. The conditions noted are these: dsDNA, one strand shown.
HOXA2 (Homo sapiens, UniProt O43364 129-215, Y150S), sequence (O43364 129-215 Y150S): as the sequence (O43364 129-215) above, with Y22S counted along it
Take ATAATGAG: the binding signal is 10.8 upbm affinity estimate (log intensity, higher = more binding, comparable within an allelic series).
For the sequence TAATGAGA, the binding signal is 10.8 upbm affinity estimate (log intensity, higher = more binding, comparable within an allelic series).
Still for that read-out and setting: the figure for CACTGGCC is 10.5 upbm affinity estimate (log intensity, higher = more binding, comparable within an allelic series).
For AGGGCTCC, the binding signal is 10.3 upbm affinity estimate (log intensity, higher = more binding, comparable within an allelic series).
Regarding ATCCCCCC, the binding signal was 10.4 upbm affinity estimate (log intensity, higher = more binding, comparable within an allelic series).

A further experiment deals with HOXA4 (Homo sapiens, UniProt Q00056 201-287, W262F). Put plainly: PBM; 200 nM protein, PBS. As to conditions: dsDNA, one strand shown.
HOXA4, sequence (Q00056 201-287 W262F): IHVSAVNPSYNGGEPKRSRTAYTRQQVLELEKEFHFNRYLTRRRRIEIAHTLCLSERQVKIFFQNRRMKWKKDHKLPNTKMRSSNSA
Take GCTGCTCC: the binding signal is 9.78 upbm affinity estimate (log intensity, higher = more binding, comparable within an allelic series).
The same measure, in the same setting: the figure for GACTCCGC is 9.87 upbm affinity estimate (log intensity, higher = more binding, comparable within an allelic series); for AGGCTGGG it is 9.84 upbm affinity estimate (log intensity, higher = more binding, comparable within an allelic series); for CATCCCCC it is 9.58 upbm affinity estimate (log intensity, higher = more binding, comparable within an allelic series).
The same measure, in the same setting: the figure for CCCCCTAG is 9.73 upbm affinity estimate (log intensity, higher = more binding, comparable within an allelic series); for ATAATGAG it is 11.2 upbm affinity estimate (log intensity, higher = more binding, comparable within an allelic series); for CGAGGGCG it is 9.89 upbm affinity estimate (log intensity, higher = more binding, comparable within an allelic series).
AGGGCGGG: the binding signal is 10.1 upbm affinity estimate (log intensity, higher = more binding, comparable within an allelic series).
The same measure, in the same setting: the figure for TAATGAGA is 11.5 upbm affinity estimate (log intensity, higher = more binding, comparable within an allelic series); for AGAAGGGG it is 9.68 upbm affinity estimate (log intensity, higher = more binding, comparable within an allelic series); for CACTGGCC it is 9.96 upbm affinity estimate (log intensity, higher = more binding, comparable within an allelic series).
Regarding GAAGGGGA, the binding signal is 10 upbm affinity estimate (log intensity, higher = more binding, comparable within an allelic series).
Same read-out and setting: for ACCCCCCG the value was 9.7 upbm affinity estimate (log intensity, higher = more binding, comparable within an allelic series).
The same measure, in the same setting: for CCCGTGTC the value was 9.79 upbm affinity estimate (log intensity, higher = more binding, comparable within an allelic series); for CATTAACG, 11.4 upbm affinity estimate (log intensity, higher = more binding, comparable within an allelic series).
Still for that read-out and setting: the figure for GCCCCCAC is 9.84 upbm affinity estimate (log intensity, higher = more binding, comparable within an allelic series); for AGGGCTCC it is 9.81 upbm affinity estimate (log intensity, higher = more binding, comparable within an allelic series); for CCTGGGCG it is 9.8 upbm affinity estimate (log intensity, higher = more binding, comparable within an allelic series).
AGCTCCCC: the binding signal is 9.81 upbm affinity estimate (log intensity, higher = more binding, comparable within an allelic series).
The same measure, in the same setting: for CCCCAAGG the value was 9.86 upbm affinity estimate (log intensity, higher = more binding, comparable within an allelic series); for GCGGTCAC, 9.9 upbm affinity estimate (log intensity, higher = more binding, comparable within an allelic series).
GGCCCGGA: the binding signal was 9.78 upbm affinity estimate (log intensity, higher = more binding, comparable within an allelic series).
The same measure, in the same setting: the figure for AGGAGTCC is 9.94 upbm affinity estimate (log intensity, higher = more binding, comparable within an allelic series); for CCCCCCGA it is 9.57 upbm affinity estimate (log intensity, higher = more binding, comparable within an allelic series).
The same measure, in the same setting: for ATCCCCCC the value was 9.46 upbm affinity estimate (log intensity, higher = more binding, comparable within an allelic series); for AGTCCCCG, 9.99 upbm affinity estimate (log intensity, higher = more binding, comparable within an allelic series); for CCCAGACC, 9.84 upbm affinity estimate (log intensity, higher = more binding, comparable within an allelic series).
Same read-out and setting: for AGGGACGG the value was 9.93 upbm affinity estimate (log intensity, higher = more binding, comparable within an allelic series); for CCCCCGGC, 9.51 upbm affinity estimate (log intensity, higher = more binding, comparable within an allelic series); for CCGGCACG, 9.93 upbm affinity estimate (log intensity, higher = more binding, comparable within an allelic series).
GACTCACC: the binding signal was 9.8 upbm affinity estimate (log intensity, higher = more binding, comparable within an allelic series).
As to CCCGGTCG, the binding signal was 9.76 upbm affinity estimate (log intensity, higher = more binding, comparable within an allelic series).
Same read-out and setting: the figure for CCCATGGC is 9.85 upbm affinity estimate (log intensity, higher = more binding, comparable within an allelic series); for CCGGCTCC it is 9.75 upbm affinity estimate (log intensity, higher = more binding, comparable within an allelic series); for GGGGCACC it is 9.88 upbm affinity estimate (log intensity, higher = more binding, comparable within an allelic series).
The same measure, in the same setting: the figure for AACTAATA is 11 upbm affinity estimate (log intensity, higher = more binding, comparable within an allelic series); for CCTCGTCC it is 9.98 upbm affinity estimate (log intensity, higher = more binding, comparable within an allelic series); for CATTAATC it is 11.3 upbm affinity estimate (log intensity, higher = more binding, comparable within an allelic series).

A further experiment has as its target ALX3 (Homo sapiens, UniProt O95076 139-225, N203S). Description: PBM; 200 nM protein, PBS. The conditions noted are these: dsDNA, one strand shown.
Regarding CGAGGGCG, the binding signal is 7.73 upbm affinity estimate (log intensity, higher = more binding, comparable within an allelic series).
Take ACCCCCCG: the binding signal was 7.73 upbm affinity estimate (log intensity, higher = more binding, comparable within an allelic series).
Turning to GGCCCGGA, the binding signal is 7.75 upbm affinity estimate (log intensity, higher = more binding, comparable within an allelic series).
Consider CCCCCCGA, for which the binding signal is 7.71 upbm affinity estimate (log intensity, higher = more binding, comparable within an allelic series).
The same measure, in the same setting: for ATCCCCCC the value was 7.67 upbm affinity estimate (log intensity, higher = more binding, comparable within an allelic series); for CCCAGACC, 7.84 upbm affinity estimate (log intensity, higher = more binding, comparable within an allelic series).
For the sequence CCCCCGGC, the binding signal is 7.52 upbm affinity estimate (log intensity, higher = more binding, comparable within an allelic series).
Same read-out and setting: the figure for CCGGCTCC is 7.7 upbm affinity estimate (log intensity, higher = more binding, comparable within an allelic series); for AACTAATA it is 8.65 upbm affinity estimate (log intensity, higher = more binding, comparable within an allelic series).

A further experiment has as its target HOXA2 (Homo sapiens, UniProt O43364 129-215). Description: PBM; 200 nM protein, PBS. As to conditions: dsDNA, one strand shown.
In the case of ATAATGAG, the binding signal was 12.3 upbm affinity estimate (log intensity, higher = more binding, comparable within an allelic series).
As for TAATGAGA, the binding signal was 12.5 upbm affinity estimate (log intensity, higher = more binding, comparable within an allelic series).
Turning to CACTGGCC, the binding signal was 7.16 upbm affinity estimate (log intensity, higher = more binding, comparable within an allelic series).
AGGGCTCC: the binding signal is 7.22 upbm affinity estimate (log intensity, higher = more binding, comparable within an allelic series).
Still for that read-out and setting: for ATCCCCCC the value was 7.3 upbm affinity estimate (log intensity, higher = more binding, comparable within an allelic series).

A further experiment addresses VAX1 (Homo sapiens, UniProt Q5SQQ9 86-172, K157R). Description: PBM; 200 nM protein, PBS. As to conditions: dsDNA, one strand shown.
Turning to ATAATGAG, the binding signal was 12.5 upbm affinity estimate (log intensity, higher = more binding, comparable within an allelic series).
On the same count and under the same terms, for TAATGAGA the value was 12.8 upbm affinity estimate (log intensity, higher = more binding, comparable within an allelic series).
Same read-out and setting: for GACTCACC the value was 7.1 upbm affinity estimate (log intensity, higher = more binding, comparable within an allelic series).

Another experiment concerns the target HOXB6 (Homo sapiens, UniProt P17509 132-218). Description: PBM; 200 nM protein, PBS. The conditions noted are these: dsDNA, one strand shown.
For the sequence CCCCCTAG, the binding signal was 8.86 upbm affinity estimate (log intensity, higher = more binding, comparable within an allelic series).
For the sequence ATCATAAG, the binding signal was 10.3 upbm affinity estimate (log intensity, higher = more binding, comparable within an allelic series).
Still for that read-out and setting: the figure for CATTAACG is 11.6 upbm affinity estimate (log intensity, higher = more binding, comparable within an allelic series).
In the case of GCCCCCAC, the binding signal is 8.92 upbm affinity estimate (log intensity, higher = more binding, comparable within an allelic series).
Still for that read-out and setting: the figure for GGGGCACC is 8.89 upbm affinity estimate (log intensity, higher = more binding, comparable within an allelic series).
